# Records with an inconclusive call do not appear. Where a call stands in place of a potency, no number is given. Calls of active or inactive are those of the source. Unless noted, calls come from the whole dose curve; as a rule, active = well fitted curve in the direction sought with a large enough effect; inconclusive = small, poorly fitted or top-dose-only effect, or another doubt; inactive = no such curve, though single readings can be large; an effect the other way counts as inactive or inconclusive.
# Key:
# [1] = NCATS anti-infectives library activity on HEK293 viability as a counter-qHTS vs the C. elegans viability qHTS (AID 1745854);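 note: HEK293 cells exposed to compounds for 24 hr before the viability read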; note: potency is the fitted concentration of half-maximal effect
# Summary of the method: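 HEK293 cells (1,500/well) exposed 24 hr at 37C to 1:5 titrations, up to 41.7 uM final; counter-screen to a C. elegans viability qHTS. Viability by CellTiter-Glo luminescence after 10 min at room temperature; digitonin as control.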
# [2] = NCATS anti-infectives library activity on the primary C. elegans qHTS viability assay (AID 1745855; calls by dose curve; note: potency is the fitted concentration of half-maximal effect)
# Summary of the method: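 Viability read-out is GFP fluorescence of PE254-GFP-FLuc C. elegans, measured by laser cytometry (488 nm) at day 0, 3 and 7. Ten L1 worms per well were incubated 7 days at 21 °C with compounds and bacterial capsules in S medium.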
# [3] = molecular target: Glutathione peroxidase 1 (Homo sapiens) (UniProt P07203); assay: Primary qHTS Assay for Inhibitors of Recombinant Selenoprotein Glutathione Peroxidase 1 (GPX1) (AID 1845191); note: nearly all actives have a fitted effect of over 65% in size
# Summary of the method: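 Recombinant GPX1 (10 nM final) was preincubated with compound for 30 min at room temperature, then reacted with 1 mM GSH, 0.5 mM CHP, 0.5 mM NADPH and 100 nM glutathione reductase; NADPH fluorescence (340/450 nm) was read at 0 and 15 min.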
# [4] = molecular target: Phospholipid hydroperoxide glutathione peroxidase GPX4 (Homo sapiens) (UniProt P36969); assay: Primary qHTS Assay for Inhibitors of Recombinant Selenoprotein Glutathione Peroxidase 4 (GPX4) (AID 1845192); note: nearly all actives have a fitted effect of over 65% in size; note: potency is the fitted concentration of half-maximal effect
# Summary of the method: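 GR-coupled readout: 100 nM GR, 1 mM GSH, 0.5 mM NADPH; NADPH fluorescence (ex 340/em 450 nm) read at t=0 and after 15 min RT. GPX4 200 nM, preincubated 30 min with compound; substrate 0.5 mM CHP.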
# [5] = qHTS drug screen for cell cycle checkpoint inhibitors in PARPi-resistant BRCA-mutant ovarian cancer cell lines. (AID 1963452; calls by dose curve); settings: PEO1/OlaR viability, CellTiter-Glo luminescence, 96 h, stronger effect = lower value
# Summary of the method: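 PEO1, PEO4 and PEO1/OlaR ovarian cancer cells, 600 per well, exposed 96 h at 37C to a dilution series. Viability read by CellTiter-Glo luminescence, normalized to DMSO and empty wells; activity summarized as Z-AUC.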
# [6] = molecular target: Estrogen receptor (Homo sapiens) (UniProt P03372); assay: qHTS assay for small molecule agonists of estrogen receptor alpha signaling (AID 588514; calls by dose curve; note: nearly all actives have a fitted effect of over 70% in size)
# Summary of the method: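 ER-alpha-UAS-bla GripTite HEK293 cells, 5000/well in 2% charcoal/dextran-stripped FBS medium, treated with compound titrations 18 h at 37 C. CCF4 beta-lactamase read by fluorescence after 2 h RT; normalised to 20 nM 17-beta-estradiol (100%) and DMSO (0%), Hill fit for EC50 and efficacy.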
# [7] = molecular target: Glucocorticoid receptor (Homo sapiens) (UniProt P04150); assay: qHTS assay for small molecule agonists of glucocorticoid receptor signaling (AID 588532; active = well fitted curve in the direction sought with a large enough effect in the signal ratio, with a control signal flat; the % refers to the signal ratio); settings: HeLa MMTV-bla, beta-lactamase ratio, agonist, 18 h; stronger effect = higher value; percent of dexamethasone control, DMSO zero
# Summary of the method: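 Stimulation of a glucocorticoid response element-driven beta-lactamase gene was measured in HeLa cells. Responses were scaled between DMSO basal and 0.1 uM dexamethasone, then fitted for half-maximal stimulation.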
# [8] = molecular target: Vitamin D3 receptor (Homo sapiens) (UniProt P11473); assay: qHTS assay for small molecule antagonists of vitamin D receptor signaling (AID 588541; calls by dose curve;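 note: receptor activated by calcitriol during compound treatment; series mostly up to about 77 µM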)
# Summary of the method: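 VDR-UAS-bla HEK293T cells (2000/well, 2% charcoal-stripped FBS) were treated with titrated compounds plus 1-alpha,25-dihydroxyvitamin D3 (50 nM or 3 nM final) for 16 h at 37 C. CCF4 beta-lactamase fluorescence was read; Hill fits gave IC50.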
# [9] = molecular target: Vitamin D3 receptor (Homo sapiens) (UniProt P11473); assay: qHTS assay for small molecule agonists of vitamin D receptor signaling (AID 588543; calls by dose curve)
# Summary of the method: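 Agonist-mode beta-lactamase reporter: HEK293T VDR-UAS-bla cells in charcoal-stripped 2% FBS, compound series 16 h 37 C, CCF4 2 h RT. EC50 from Hill fit, scaled against DMSO and 50 nM calcitriol control.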
# [10] = qHTS assay for small molecule agonists of retinoid X receptor alpha signaling (AID 588544); settings: HEK293T RXRa-UAS-bla, beta-lactamase reporter, 18 h; 530 nm emission
# [11] = molecular target: Thyroid hormone receptor beta (Homo sapiens) (UniProt P10828); assay: qHTS assay for small molecule agonists of thyroid hormone receptor beta signaling (AID 588545; calls by dose curve)
# Summary of the method: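 TR-UAS-bla-GripTite HEK 293 cells in medium with 2% charcoal/dextran FBS, 0.1 mM NEAA and 1 mM sodium pyruvate were treated with titrated compounds for 18 hrs at 37 C. Beta-lactamase reporter was read with CCF4 dye (ex 405, em 460/530 nm); EC50 from Hill fits.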
# [12] = qHTS assay for small molecule antagonists of retinoid X receptor alpha signaling (AID 588546; active = well fitted inhibition curve with a large enough effect in the signal ratio, with a control signal flat, not every such curve was filed as active; the % refers to the signal ratio;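 note: cells stimulated with 9-cis-retinoic acid as agonist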); settings: HEK293T RXRa-UAS-bla, beta-lactamase ratio, antagonist mode; measured here: W530 green channel, cytotoxicity proxy
# Summary of the method: (§1)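 Beta-lactamase reporter inhibition, read as CCF4 fluorescence ratio (ex 405, em 460/530 nm) after 2 h at RT. HEK293T UAS-bla cells, 2500/well, were stimulated with 9-cis-RA at 500 or 100 nM final alongside test compound for 18 h at 37 C.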
# [13] = molecular target: Retinoic acid receptor RXR-alpha (Homo sapiens) (UniProt P19793); assay: as above; settings: HEK293T RXRa-UAS-bla, beta-lactamase ratio, antagonist mode
# Summary of the method: as §1
# [14] = qHTS assay for small molecule activators of the p53 signaling pathway (AID 651743; active = well fitted activation curve with a large enough effect in the signal ratio, not every such curve was filed as active; the % refers to the signal ratio; note: series mostly up to about 92 µM); settings: HCT-116 p53RE-bla, beta-lactamase FRET ratio, 16 h; activation: stronger effect = higher value
# Summary of the method: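 Cell-based beta-lactamase reporter (p53 response elements, HCT-116 background). After a 5-hour preincubation, cells received compound for 16 hours at 37 C; substrate development ran 2 hours at room temperature.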
# [15] = qHTS assay for environmental chemicals that activate the Aryl hydrocarbon Receptor (AhR) signaling pathway (AID 651777); settings: 1A2-DRE human hepatoma cells, luciferase, 24 h; activation: stronger effect = higher value; note: nearly all actives have a fitted effect of over 15% in size
# Summary of the method: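 Luminescence read-out: One-Glo added for 30 min at RT after 24 hr compound treatment (37 C, 5% CO2) of human hepatoma cells expressing a DRE/CYP1A2 promoter–luciferase reporter; increased signal indicates AhR activation.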
# [16] = molecular target: Peroxisome proliferator-activated receptor alpha (Homo sapiens) (UniProt Q07869); assay: qHTS assay for small molecule agonists of the peroxisome proliferator-activated receptor alpha (PPARalpha) signaling pathway (AID 651778); settings: PathHunter PPARalpha complementation, chemiluminescence, 6 h; max response: stronger effect = higher value
# Summary of the method: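 Cells plated at 2,000/well and held overnight at 37 C, 5% CO2, then compound added by pin tool for 6 hr; after PathHunter detection reagent and 60 min at room temperature, chemiluminescence from enzyme complementation was read.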
# [17] = qHTS assay for small molecule agonists of the antioxidant response element (ARE) signaling pathway measured by Nrf2-dependant transcriptional activity - cell viability counter screen (AID 720653; active = well fitted curve in the direction sought with a large enough effect in the repeat runs; an effect the other way counts as inactive or inconclusive); settings: ARE-bla HepG2 viability, CellTiter-Glo ATP luminescence, 16 h; max response: stronger effect = lower value
# Summary of the method: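 ARE-bla HepG2 cells (2,000/well) rested 5 hrs at 37C/5% CO2, then exposed to compounds in DMSO for 16 hrs. Viability was read in the same wells as intracellular ATP by luminescence, 30 min at room temperature after reagent addition.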
# [18] = qHTS assay for cell viability of the p53RE-bla HCT-116 cell line (AID 743292); note: nearly all actives have a fitted effect of over 55% in size
# Summary of the method: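 Luminescent ATP quantitation (CellTiter-Glo) served as the viability read-out; reagent was added after 16 h compound exposure at 37 C and read after 30 min at room temperature. Cells: p53RE-bla HCT-116, 4,000 per well.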
# [19] = molecular target: Nuclear receptor subfamily 1 group I member 2 (Rattus norvegicus) (UniProt Q9R1A7); assay: qHTS assay for small molecule activators of the rat pregnane X receptor (rPXR) signaling pathway (AID 651751; call rule not given here); settings: rPXR reporter cells, luciferase (One-Glo), 24 h
# [20] = qHTS assay for small molecule activators of the human pregnane X receptor (PXR) signaling pathway (AID 720659; call rule not given here)
# Sequence of Phospholipid hydroperoxide glutathione peroxidase GPX4 (Homo sapiens) (P36969 whole entry, looked up): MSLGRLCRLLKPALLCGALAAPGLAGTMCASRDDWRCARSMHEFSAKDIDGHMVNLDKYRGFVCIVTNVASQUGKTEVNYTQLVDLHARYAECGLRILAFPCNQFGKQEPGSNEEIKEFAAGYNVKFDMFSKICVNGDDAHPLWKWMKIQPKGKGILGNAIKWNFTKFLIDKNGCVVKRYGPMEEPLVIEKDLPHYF
# Sequence of Vitamin D3 receptor (Homo sapiens) (P11473 whole entry, looked up): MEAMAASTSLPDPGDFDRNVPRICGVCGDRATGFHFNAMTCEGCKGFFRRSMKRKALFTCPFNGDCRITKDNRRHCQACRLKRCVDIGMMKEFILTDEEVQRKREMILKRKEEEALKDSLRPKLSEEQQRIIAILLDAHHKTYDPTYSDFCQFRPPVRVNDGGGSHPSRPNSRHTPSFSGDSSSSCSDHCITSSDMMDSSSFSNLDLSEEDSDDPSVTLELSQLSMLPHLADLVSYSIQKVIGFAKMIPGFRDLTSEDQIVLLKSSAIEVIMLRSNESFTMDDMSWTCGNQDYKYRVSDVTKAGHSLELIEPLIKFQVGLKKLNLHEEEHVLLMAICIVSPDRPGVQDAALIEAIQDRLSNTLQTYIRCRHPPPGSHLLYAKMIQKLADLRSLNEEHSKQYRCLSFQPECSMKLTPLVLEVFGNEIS
# Sequence of Glutathione peroxidase 1 (Homo sapiens) (P07203 whole entry, looked up): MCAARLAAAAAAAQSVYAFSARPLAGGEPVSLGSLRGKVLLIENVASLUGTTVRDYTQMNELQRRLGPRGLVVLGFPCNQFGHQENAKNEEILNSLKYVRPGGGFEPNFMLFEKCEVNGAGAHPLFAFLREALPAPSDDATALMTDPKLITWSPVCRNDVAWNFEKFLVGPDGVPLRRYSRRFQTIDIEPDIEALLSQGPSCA
# Sequence of Thyroid hormone receptor beta (Homo sapiens) (P10828 whole entry, looked up): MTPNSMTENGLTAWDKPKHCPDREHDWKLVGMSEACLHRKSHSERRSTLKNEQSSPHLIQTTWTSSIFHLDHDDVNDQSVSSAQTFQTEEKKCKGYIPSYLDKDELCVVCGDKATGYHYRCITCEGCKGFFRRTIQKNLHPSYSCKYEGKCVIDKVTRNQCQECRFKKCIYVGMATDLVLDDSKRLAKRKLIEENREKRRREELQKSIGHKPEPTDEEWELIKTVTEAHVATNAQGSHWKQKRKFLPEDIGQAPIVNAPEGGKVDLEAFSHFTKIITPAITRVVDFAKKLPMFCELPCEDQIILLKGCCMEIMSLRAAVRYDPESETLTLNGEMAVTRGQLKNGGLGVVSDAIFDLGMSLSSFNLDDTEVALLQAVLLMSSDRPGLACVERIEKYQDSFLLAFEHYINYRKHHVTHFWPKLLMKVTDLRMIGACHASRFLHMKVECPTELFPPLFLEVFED
# Sequence of Nuclear receptor subfamily 1 group I member 2 (Rattus norvegicus) (Q9R1A7 whole entry, looked up): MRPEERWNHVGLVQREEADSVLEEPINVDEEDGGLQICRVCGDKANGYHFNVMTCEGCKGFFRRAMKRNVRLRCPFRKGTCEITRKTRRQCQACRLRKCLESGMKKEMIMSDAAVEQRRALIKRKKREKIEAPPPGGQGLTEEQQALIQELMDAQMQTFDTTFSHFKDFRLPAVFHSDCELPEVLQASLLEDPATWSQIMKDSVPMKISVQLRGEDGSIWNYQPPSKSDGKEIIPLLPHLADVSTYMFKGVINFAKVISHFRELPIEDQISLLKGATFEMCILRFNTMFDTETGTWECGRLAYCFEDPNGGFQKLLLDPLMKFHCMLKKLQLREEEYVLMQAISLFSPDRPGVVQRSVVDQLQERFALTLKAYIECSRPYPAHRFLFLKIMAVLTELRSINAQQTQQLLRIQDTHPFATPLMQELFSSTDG
# Sequence of Retinoic acid receptor RXR-alpha (Homo sapiens) (P19793 whole entry, looked up): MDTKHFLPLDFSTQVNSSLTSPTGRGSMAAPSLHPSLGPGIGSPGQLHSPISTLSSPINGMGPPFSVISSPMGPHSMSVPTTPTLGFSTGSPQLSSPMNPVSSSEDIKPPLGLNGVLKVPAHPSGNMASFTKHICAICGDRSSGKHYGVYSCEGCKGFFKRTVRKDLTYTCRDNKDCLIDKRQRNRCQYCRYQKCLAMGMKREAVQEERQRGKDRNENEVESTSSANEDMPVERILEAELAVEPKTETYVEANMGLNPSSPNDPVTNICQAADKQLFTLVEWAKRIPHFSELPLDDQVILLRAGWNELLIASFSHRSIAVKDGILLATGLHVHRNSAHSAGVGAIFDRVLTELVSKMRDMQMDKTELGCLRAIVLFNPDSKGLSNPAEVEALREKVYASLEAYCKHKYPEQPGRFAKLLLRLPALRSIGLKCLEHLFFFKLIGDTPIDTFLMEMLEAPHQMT
# Sequence of Peroxisome proliferator-activated receptor alpha (Homo sapiens) (Q07869 whole entry, looked up): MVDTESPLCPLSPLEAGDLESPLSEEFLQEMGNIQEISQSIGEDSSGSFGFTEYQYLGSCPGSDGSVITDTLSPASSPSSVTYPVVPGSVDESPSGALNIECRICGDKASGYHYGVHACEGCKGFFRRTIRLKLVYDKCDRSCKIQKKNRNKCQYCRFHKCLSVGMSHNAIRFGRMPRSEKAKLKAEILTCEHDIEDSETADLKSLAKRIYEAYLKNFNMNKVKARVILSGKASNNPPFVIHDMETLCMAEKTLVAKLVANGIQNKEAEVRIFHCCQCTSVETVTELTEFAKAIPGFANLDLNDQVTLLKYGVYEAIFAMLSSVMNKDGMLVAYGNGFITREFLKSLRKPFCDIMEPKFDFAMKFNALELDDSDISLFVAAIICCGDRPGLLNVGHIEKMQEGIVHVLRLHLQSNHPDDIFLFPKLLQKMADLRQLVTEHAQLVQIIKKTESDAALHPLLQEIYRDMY
# Sequence of Glucocorticoid receptor (Homo sapiens) (P04150 whole entry, looked up): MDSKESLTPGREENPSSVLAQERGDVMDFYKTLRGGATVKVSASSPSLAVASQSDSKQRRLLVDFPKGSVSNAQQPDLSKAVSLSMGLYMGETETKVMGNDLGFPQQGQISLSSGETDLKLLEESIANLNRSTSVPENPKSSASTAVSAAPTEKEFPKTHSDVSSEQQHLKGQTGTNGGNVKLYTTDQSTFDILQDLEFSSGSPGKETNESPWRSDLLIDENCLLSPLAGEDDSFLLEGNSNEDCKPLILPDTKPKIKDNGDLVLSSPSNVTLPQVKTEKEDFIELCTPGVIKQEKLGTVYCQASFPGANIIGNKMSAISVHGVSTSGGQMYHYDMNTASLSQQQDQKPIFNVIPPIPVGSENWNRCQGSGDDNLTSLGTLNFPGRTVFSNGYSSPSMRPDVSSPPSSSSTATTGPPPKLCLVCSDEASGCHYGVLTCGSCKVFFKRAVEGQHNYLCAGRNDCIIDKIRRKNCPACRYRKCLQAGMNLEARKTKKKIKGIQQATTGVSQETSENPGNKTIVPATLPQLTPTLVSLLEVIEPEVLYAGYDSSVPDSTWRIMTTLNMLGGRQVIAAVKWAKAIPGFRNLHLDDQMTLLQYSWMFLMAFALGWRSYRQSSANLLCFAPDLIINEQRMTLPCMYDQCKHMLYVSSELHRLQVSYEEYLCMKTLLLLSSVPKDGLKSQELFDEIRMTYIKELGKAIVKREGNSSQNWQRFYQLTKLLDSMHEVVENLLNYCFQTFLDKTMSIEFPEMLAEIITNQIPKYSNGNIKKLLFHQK
# Sequence of Estrogen receptor (Homo sapiens) (P03372 whole entry, looked up): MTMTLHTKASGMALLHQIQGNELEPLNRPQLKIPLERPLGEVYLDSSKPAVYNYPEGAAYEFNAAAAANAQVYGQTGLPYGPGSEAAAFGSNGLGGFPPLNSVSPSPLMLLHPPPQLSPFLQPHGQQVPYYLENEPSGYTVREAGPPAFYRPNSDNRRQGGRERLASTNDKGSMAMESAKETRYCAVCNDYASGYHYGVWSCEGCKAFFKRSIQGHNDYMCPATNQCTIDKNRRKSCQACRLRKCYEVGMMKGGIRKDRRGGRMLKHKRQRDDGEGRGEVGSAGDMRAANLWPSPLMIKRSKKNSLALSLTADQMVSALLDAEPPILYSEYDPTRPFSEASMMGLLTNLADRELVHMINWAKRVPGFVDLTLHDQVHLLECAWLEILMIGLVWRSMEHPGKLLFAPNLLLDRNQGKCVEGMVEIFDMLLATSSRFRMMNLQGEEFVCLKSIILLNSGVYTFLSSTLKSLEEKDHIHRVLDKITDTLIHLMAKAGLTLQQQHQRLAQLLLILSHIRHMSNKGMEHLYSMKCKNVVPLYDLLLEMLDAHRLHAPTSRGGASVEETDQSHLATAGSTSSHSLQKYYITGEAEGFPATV
compound,measurement,setting,value
CC(C)=C1C/C=C(\C)CC/C=C(\C)CC1=O,Potency,[1],inactive
Cc1ccc(C(=O)NCCCCCC(=O)Nc2ccccc2N)cc1,Potency,[1],inactive
CCNC(=O)c1cc2c(-c3cc(C(C)(C)O)ccc3Oc3c(C)cc(F)cc3C)cn(C)c(=O)c2[nH]1,Potency,[1],inactive
C[C@H](NC(=O)[C@H](Cc1ccccc1)NC(=O)OCc1ccccc1)C(=O)CF,Potency,[1],inactive
C[C@@H]1O[C@@H](O[C@@H]2[C@@H](O)[C@H](OCCc3ccc(O)c(O)c3)O[C@H](CO)[C@H]2OC(=O)/C=C/c2ccc(O)c(O)c2)[C@H](O)[C@H](O)[C@H]1O,Potency,[1],inactive
C=C1CCC2C(C)(CO)C(O)CCC2(C)C1C/C=C1\C=COC1=O (stereo unspecified),Potency,[1],inactive
COc1cc(O)c2c(=O)cc(-c3ccc(O)cc3)oc2c1,Potency,[1],inactive
O=c1cc(-c2ccc(O)cc2)oc2cc(O)c(O)c(O)c12,Potency,[1],inactive
O=C1CC(=O)c2c(Cl)c(Cl)c(Cl)c(Cl)c21,Potency,[1],inactive
C[C@@]1(F)[C@H](O)[C@@H](CO)O[C@H]1n1ccc(=O)[nH]c1=O,Potency,[1],inactive
same,Potency,[2],inactive
CC(C)CS(=O)(=O)c1oc(-c2ccc(F)cc2)nc1S(=O)(=O)c1ccccc1,Potency,[1],3.98 µM (active)
O=C1CCC[C@@H]2[C@@H]3CCC[N@+]4([O-])CCC[C@H](CN12)[C@H]34,Potency,[1],inactive
same,Potency,[3],inactive
same,Potency,[4],inactive
same,Z-AUC,[5],1.48 (inactive)
same,Z-AUC,[5]; measured here: PEO1 parental Z-AUC,0.635
same,Z-AUC,[5]; measured here: PEO4 Z-AUC,0.881
CC(C)CN(C[C@@H](O)[C@H](Cc1ccccc1)NC(=O)[C@@H](NC(=O)CNCc1cccc(F)c1)C(C)(C)C)S(=O)(=O)c1cccc(N)c1,Potency,[1],inactive
same,Potency,[2],inactive
O=C(O[C@@H]1Cc2c(O)cc(O)cc2O[C@@H]1c1cc(O)c(O)c(O)c1)c1cc(O)c(O)c(O)c1,Potency,[6],inactive
same,activation,[7],4.83% (inactive)
same,outcome,[8],inactive
same,outcome,[9],inactive
same,max response,[10],-0.202%
same,outcome,[11],inactive
same,max response,[12],-13.5%
same,max response,[13],-1.14% (inactive)
same,activation,[14],-1.73% (inactive)
same,activation,[15],-3.33% (inactive)
same,max response,[16],-1.73% (inactive)
same,max response,[17],-12.8% (inactive)
same,Potency,[18],inactive
same,Potency,[1],inactive
same,Potency,[2],163 nM (active)
same,max response,[19],-1.38% (inactive)
same,outcome,[20],inactive
CC(C)C[C@H](NC(=O)[C@H]1O[C@@H]1C(=O)O)C(=O)NCCCCN=C(N)N,Potency,[1],inactive
same,Potency,[3],inactive
C=C[C@@H]1C[C@]1(NC(=O)[C@@H]1C[C@@H]2CN1C(=O)[C@H](C(C)(C)C)NC(=O)O[C@@H]1C[C@H]1CCCCCc1nc3ccc(OC)cc3nc1O2)C(=O)NS(=O)(=O)C1CC1,Potency,[1],inactive
same,Potency,[4],5.62 µM (active)

# Reference: PubChem BioAssay (NCATS)
